Results as given in PubChem BioAssay (EPA / NIEHS).
Records with an inconclusive call do not appear. The source made the active and inactive calls. The calls were made as follows: active = hit-call score of the fitted dose curve at least 0.9, where 1 is the maximum; inconclusive = response in the unintended direction; inactive = score below 0.9.

Tests used:
[1] = biological target: Cellular tumor antigen p53 (Homo sapiens) (UniProt P04637); assay: TOX21_p53_BLA_p2_ratio: Tox21 HCT-116 p53 Agonism Beta-lactamase Assay, Ratio, Phase 2 (AID 2283592)
Sequence of Cellular tumor antigen p53 (Homo sapiens) (P04637 whole entry, looked up): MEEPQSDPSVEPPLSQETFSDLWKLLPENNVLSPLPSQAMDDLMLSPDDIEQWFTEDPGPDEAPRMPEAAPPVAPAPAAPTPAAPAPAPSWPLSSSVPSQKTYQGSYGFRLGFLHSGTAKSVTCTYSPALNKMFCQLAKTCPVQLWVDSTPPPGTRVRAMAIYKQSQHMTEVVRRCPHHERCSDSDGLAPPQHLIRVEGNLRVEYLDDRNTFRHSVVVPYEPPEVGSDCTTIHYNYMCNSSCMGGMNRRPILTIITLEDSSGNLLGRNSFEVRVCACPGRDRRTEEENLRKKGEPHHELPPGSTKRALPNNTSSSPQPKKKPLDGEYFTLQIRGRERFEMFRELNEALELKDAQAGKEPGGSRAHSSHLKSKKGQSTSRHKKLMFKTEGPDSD
Procedure, shortened: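 Ratio endpoint: beta-lactamase cleavage of CCF4-AM, blue (460 nm) over green (530 nm). HCT116 reporter line; 16 h treatment, 37C; substrate 2 h RT.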

[2] = TOX21_p53_BLA_p4_viability: Viability Assessment in the Tox21 HCT-116 p53 Agonism Beta-lactamase Assay, Phase 4 (AID 2283597);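 also: hits lower the luminescence signal meaning cytotoxicity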
Procedure, shortened: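 Cytotoxicity was inferred from loss of CellTiter-Glo luminescence. HCT116 cells had been dosed with compounds after 5 h plating, incubated 16 h at 37C and 5% CO2, and exposed to the CCF4-AM substrate for 2 h.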

[3] = biological target: Cellular tumor antigen p53 (Homo sapiens) (UniProt P04637); assay: TOX21_p53_BLA_p5_ratio: Tox21 HCT-116 p53 Agonism Beta-lactamase Assay, Ratio, Phase 5 (AID 2283599)
Procedure, shortened: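 HCT-116 p53-bla cells (4000/well) plated 5 h, dosed with compound (217-fold DMSO dilution) for 16 h at 37 C; CCF4-AM substrate 2 h at room temperature. Activity is the 460/530 nm emission ratio (405 nm excitation), fitted in gain-of-signal direction versus DMSO.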

[4] = biological target: Cellular tumor antigen p53 (Homo sapiens) (UniProt P04637); assay: TOX21_p53_BLA_p3_ratio: Tox21 HCT-116 p53 Agonism Beta-lactamase Assay, Ratio, Phase 3 (AID 2283596)
Procedure, shortened: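 Cells were seeded at 4000/well, rested 5 h at 37C, then dosed with DMSO compound solutions (217-fold dilution) for 16 h. CCF4-AM substrate was loaded for 2 h at room temperature, and the 460/530 nm emission ratio was fitted for gain of signal versus DMSO.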

[5] = TOX21_p53_BLA_p5_viability: Viability Assessment in the Tox21 HCT-116 p53 Agonism Beta-lactamase Assay, Phase 5 (AID 2283600)
Procedure, shortened: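 Luciferase-coupled ATP quantitation of cells treated for 16 h (37C, 5% CO2) with test chemicals delivered in DMSO via a 217-fold dilution; 4000 cells/well; reagent incubated 30 min at room temperature before luminescence reading.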

[6] = biological target: Cellular tumor antigen p53 (Homo sapiens) (UniProt P04637); assay: TOX21_p53_BLA_p4_ratio: Tox21 HCT-116 p53 Agonism Beta-lactamase Assay, Ratio, Phase 4 (AID 2283601)
Procedure, shortened: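 HCT-116 p53 beta-lactamase reporter cells (4000/well) preincubated 5 h, then compound (217-fold dilution of DMSO stock) for 16 h at 37C. CCF4-AM substrate added 2 h at room temperature; 460/530 nm emission ratio fitted upward versus DMSO.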

[7] = biological target: Thyroid hormone receptor alpha (Rattus norvegicus) + Thyroid hormone receptor beta (Rattus norvegicus) (UniProt P18113+P63059); assay: TOX21_TR_LUC_GH3_Antagonist_Followup: Tox21 GH3 Thyroid Hormone Receptor Antagonism Luciferase Follow-Up Assay (AID 2283942)
Procedure, shortened: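 Luminescence read-out (ONE-Glo, 30 min at room temperature) in GH3 reporter cells challenged with 1.0 nM T3 final. Compounds ran at 92 uM to 5nM over 15 concentrations for 24 h; DMSO served as negative control and baseline.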

THRA (gene 7067) = THRA (gene 7067) (UniProt P10827); assay: TOX21_TRA_COA_Antagonist_Followup_ratio: Tox21 Thyroid Hormone Receptor alpha Antagonism through Coactivator Recruitment Follow-Up Assay, Ratio (AID 2283953)
Sequence of THRA (gene 7067) (P10827 whole entry, looked up, the tested form may be a part): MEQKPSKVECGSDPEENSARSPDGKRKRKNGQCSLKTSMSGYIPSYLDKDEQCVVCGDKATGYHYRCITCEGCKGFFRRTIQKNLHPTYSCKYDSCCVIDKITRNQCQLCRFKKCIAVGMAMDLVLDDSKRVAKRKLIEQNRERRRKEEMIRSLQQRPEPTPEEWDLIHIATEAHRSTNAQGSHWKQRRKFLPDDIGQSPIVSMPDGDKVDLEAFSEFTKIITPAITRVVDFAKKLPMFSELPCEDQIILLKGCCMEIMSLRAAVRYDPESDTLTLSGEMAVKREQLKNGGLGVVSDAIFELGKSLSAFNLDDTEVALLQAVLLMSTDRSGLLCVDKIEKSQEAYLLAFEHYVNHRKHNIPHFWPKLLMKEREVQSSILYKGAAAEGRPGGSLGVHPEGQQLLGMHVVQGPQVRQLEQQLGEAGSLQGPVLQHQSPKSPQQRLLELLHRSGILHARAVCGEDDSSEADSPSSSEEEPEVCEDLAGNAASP
Procedure, shortened: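 GST-TRα LBD 2.5 nM, BSA 0.10%, + cpd; then FITC-SRC-2 peptide 200 nM + Tb-anti-GST Ab 2 nM. TR-FRET ratio 520/495 nm. Norm: DMSO = 0%, T3 = 100%.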

THRB (gene 7068) [8] = biological target: THRB (gene 7068) (UniProt P10828); assay: TOX21_TRB_BLA_Antagonist_Followup_ratio: Tox21 Thyroid Hormone Receptor beta Antagonism Beta-lactamase (BLA) Follow-Up Assay, Ratio (AID 2283958)
Sequence of THRB (gene 7068) (P10828 whole entry, looked up, the tested form may be a part): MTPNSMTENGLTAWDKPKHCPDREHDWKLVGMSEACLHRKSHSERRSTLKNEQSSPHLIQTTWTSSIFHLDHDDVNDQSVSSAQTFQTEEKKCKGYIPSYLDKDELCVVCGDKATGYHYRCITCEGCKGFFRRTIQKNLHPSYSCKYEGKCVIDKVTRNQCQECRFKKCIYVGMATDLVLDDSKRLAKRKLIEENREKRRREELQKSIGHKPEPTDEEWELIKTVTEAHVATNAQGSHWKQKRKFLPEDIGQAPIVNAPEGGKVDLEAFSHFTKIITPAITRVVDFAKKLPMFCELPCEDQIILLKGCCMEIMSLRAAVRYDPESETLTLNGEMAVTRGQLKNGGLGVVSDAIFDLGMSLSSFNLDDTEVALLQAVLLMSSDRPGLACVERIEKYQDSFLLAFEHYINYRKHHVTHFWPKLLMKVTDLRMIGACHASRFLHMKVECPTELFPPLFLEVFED
Procedure, shortened: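 Cells were plated and allowed to attach for 5 h, then dosed with compounds in DMSO at 11 concentrations for 18 h at 37C. Beta-lactamase reporter activity was measured via CCF4-AM FRET as the 460:530 nm ratio.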

THRB (gene 7068) [9] = biological target: THRB (gene 7068) (UniProt P10828); assay: TOX21_TRB_COA_Antagonist_Followup_ratio: Tox21 Thyroid Hormone Receptor beta Antagonism through Coactivator Recruitment Follow-Up Assay, Ratio (AID 2283967)
Procedure, shortened: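 GST-TRb LBD 5.0 nM + 0.10% BSA, compound added; fluorescein-SRC-2 peptide 200 nM, Tb-anti-GST Ab 2 nM. TR-FRET, ex 340 / em 520:495 ratio. Norm: DMSO 0%, T3 100%.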

[10] = biological target: Retinoic acid receptor RXR-alpha (Homo sapiens) (UniProt P19793); assay: TOX21_TR_RXR_BLA_Antagonist_Followup_ratio: Tox21 Thyroid Hormone Receptor beta Retinoid X Receptor alpha (RXRa) Antagonism Beta-lactamase (BLA) Follow-Up Assay, Ratio (AID 2283972)
Sequence of Retinoic acid receptor RXR-alpha (Homo sapiens) (P19793 whole entry, looked up): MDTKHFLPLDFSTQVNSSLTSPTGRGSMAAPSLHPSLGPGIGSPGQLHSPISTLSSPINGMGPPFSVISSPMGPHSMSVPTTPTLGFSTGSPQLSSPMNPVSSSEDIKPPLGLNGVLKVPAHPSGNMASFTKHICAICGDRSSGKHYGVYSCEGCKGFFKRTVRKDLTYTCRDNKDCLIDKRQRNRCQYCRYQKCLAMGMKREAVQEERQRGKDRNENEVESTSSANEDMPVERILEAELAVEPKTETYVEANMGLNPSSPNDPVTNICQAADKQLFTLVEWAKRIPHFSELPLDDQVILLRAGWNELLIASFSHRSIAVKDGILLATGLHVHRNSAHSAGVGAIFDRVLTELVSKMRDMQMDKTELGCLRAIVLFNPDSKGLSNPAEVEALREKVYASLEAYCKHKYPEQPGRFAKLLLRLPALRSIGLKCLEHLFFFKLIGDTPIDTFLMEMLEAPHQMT
Procedure, shortened: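 RXRa-UAS-bla HEK293T cells in phenol red-free DMEM with 2% charcoal-stripped FBS; compounds at 11 concentrations in triplicate, 16 h at 37C. LiveBLAzer FRET-B/CCF4-AM substrate 2 h at room temperature; read as 460:530 nm ratio versus DMSO.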

Measured: outcome

Brc1cc2ccccc2c2ccccc12
inactive: [1] | [2] | [3]

O=C1c2ccccc2C(=O)C1c1ccc(F)cc1
inactive: [1] | [2] | [3]

N=C(N)c1ccccc1
inactive: [1] | [4] | [5] | [6]

COc1ccc(CN(CCN(C)C)c2ncccn2)cc1
inactive: [1] | [4] | [6]

C=CC(=O)[O-].C=CC(=O)[O-].[Zn+2]
inactive: [1] | [4] | [5] | [6]

O=C1c2ccccc2C(=O)C1c1ccccc1
inactive: [1] | [4] | [6]

O=C(O)CC(=O)O
inactive: [1] | [4] | [6]

O=C1OC(OC(=O)c2cccnc2Nc2cccc(C(F)(F)F)c2)c2ccccc21 (stereo unspecified)
inactive: [1] | [4] | [5] | [7] | THRA (gene 7067) | THRB (gene 7068) [8] | THRB (gene 7068) [9] | [10]

CC(C)CCC[C@@H](C)[C@H]1CC[C@H]2[C@@H]3CC[C@@H]4C[C@H](O)CC[C@]4(C)[C@H]3CC[C@]12C
inactive: [1] | [2] | [3] | [5]

O=C1OC(=O)c2cccc3cccc1c23
inactive: [1] | [4] | [6]

O=C(NCCCN1CCOCC1)c1ccc(Cl)cc1
inactive: [1] | [4] | [6]
